Hit rate of the full screen: of about 370,000 compounds, about 2,400 (0.65%) were called active. The sample holds actives, similar compounds and a random draw of the others, so the mix is not that of the screen. Unmarked numbers belong to inactive results.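 Rule for the calls: active = inhibition above the screen-wide mean plus 3 SD (cut at about 13% in these data); inactive = the rest.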

The assay relates to HIV-1 integrase (with human LEDGF/p75). Put plainly: blockers of LEDGF/p75-dependent integrase strand transfer – biochemical, TR-FRET, high throughput, primary screen (AID 743269).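 Note: signal is the Cy5 over europium emission ratio at 671 and 618 nm; 0% = plate median of compound wells.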 The following applies: TR-FRET IN-LEDGF/p75 DNA integration, Eu/Cy5; at 3.7 µM; active compounds read high. In general terms: In TR-FRET formats the signal depends on donor and acceptor labels being close together.
The inhibition is the relative decrease from the control value, in per cent. `O=C(CN(C(=O)c1csnn1)c1ccc(Br)cc1)NC1CCCC1`: the inhibition is 1.56%.
The figure for `Cc1ccc(-c2cnc(NC(=O)CCC(=O)N(C)Cc3ccccc3)n2C)cc1` is 38.1% (active).
The result for `COc1ccc(S[C@]2(C(=O)N(C)C)CC(=O)N(c3ccc(OC)cc3)[C@@H]2c2ccc(OC)cc2)cc1` reads 2.73%; that for `O=C(NCCCc1ccccc1)[C@H](Cc1ccccc1)NC1(C(=O)NCCc2c[nH]c3ccccc23)CCC1`, -0.75%.
The figure for `O=C(NCc1cccs1)C1CCN(S(=O)(=O)c2ccccc2[N+](=O)[O-])CC1` is 3.07%; for `COC(=O)C1CN(CC(C)C)CCS(=O)(=O)N1Cc1ccc(C)cc1` (stereo unspecified) it is 1.62%.
As for `C#CCN([C@H](C(=O)OC)C(C)CC)S(=O)(=O)c1ccccc1Br` (stereo partly specified), the inhibition was 2.37%.
The result for `COc1ccc(S(=O)(=O)N2CCOCC2)cc1C(=O)NC1CCCCC1` reads 1.4%; that for `C=CCN1[C@H](CC(C)C)COc2cccc(N3CCCC3)c2S1(=O)=O`, -3.3%; that for `CCOc1ccc(-n2c(SCC(=O)Nc3cc(C)c(NC(=O)c4ccccc4)cc3OC)nnc2-c2cccs2)cc1`, 1.97%.
With `COc1ccc(NC(=O)C(NC(C)=O)C(=O)NCc2ccccc2Cl)cc1` (stereo unspecified), the inhibition is 41.8% (active).
The figure for `CCCNC(=O)C1(C)CCN1C(=O)Cc1ccc(-c2ccccc2)cc1` (stereo unspecified) is 0.51%; for `O=S1(=O)c2ccc(N3CCN(Cc4ccccc4F)CC3)cc2Oc2ccccc2CN1Cc1cn(Cc2ccc(Cl)cc2)nn1` it is 3.58%.
As for `O=C(O)C(CCc1ccccn1)c1ccccc1` (stereo unspecified), the inhibition was 0.2%.
The result for `Cc1cc(Oc2ccc(Cl)cc2)nc(SCC(=O)c2ccccc2)n1` reads 35.9% (active); that for `C=C(C)C#CC(Cc1ccccc1)NCC1CC1` (stereo unspecified), -6.26%; that for `CN(C(=O)COC(=O)c1cc(=O)[nH]c2ccccc12)C1CCCCC1`, -9.3%.
The result for `O=C1OC(/C=C/c2ccccc2)=NC/1=C/c1ccco1` reads 23.8% (active).
The result for `O=S1(=O)c2c(cccc2N2CCSCC2)Oc2ccccc2CN1Cc1cn(Cc2ccc(F)cc2)nn1` reads -4.35%; that for `COc1ccc(C(=O)/C=C/c2ccc(-c3ccccc3)cc2)cc1CSCC(=O)O`, 13.5% (active).
Take `Cc1c[nH]c2cccc(-c3ccc(Cl)cc3)c12`: the inhibition was 4.29%.
Regarding `COC(=O)c1ccccc1-n1cc(COC(=O)NCCc2ccccc2)nn1`, the inhibition was -3.43%.
The result for `Cc1cc(=O)[nH]c(SCC(=O)Nc2ccc(F)cc2F)n1` reads -4.09%.
For `NC(=O)c1ccccc1NC(=O)c1ccccc1F`, the inhibition was 30.1% (active).
The result for `O=C(CCCCCN1C(=O)C2C3C=CC(C3)C2C1=O)Nc1ccccn1` (stereo unspecified) reads 1.71%; that for `CCOC(=O)CN1C(=O)C(O)(CC(=O)c2ccccn2)c2ccccc21` (stereo unspecified), 3.17%; that for `O=C(OC12CCCN(C1)/C(=C/c1cccnc1)C2)C1CCCC1` (stereo unspecified), -0.68%.
Regarding `C[C@H]1[C@H](NC(=O)c2cccc(N(C)C)c2)CC[C@@]23CCCN2C(=O)CCC[C@@H]13`, the inhibition is -2.54%.
The figure for `Cc1cc(NC(=O)COC(=O)/C=C/c2ccc(C)o2)no1` is -2.47%; for `CN(O)C(=S)c1ccccc1` it is 21.8% (active).
The figure for `Cc1cc([N+](=O)[O-])c(NC2CCCCC2)c([N+](=O)[O-])c1` is 0.17%; for `COc1ccc(N2CCN(CCNS(=O)(=O)c3ccc(C(C)(C)C)cc3)CC2)cc1` it is 1.13%.
Take `COC(=O)/C(C#N)=C/c1occc1C`: the inhibition is 1.63%.
The figure for `CN1CCN(C(=O)/C(=C\c2cccs2)NC(=O)c2cccs2)CC1` is -1.57%; for `COc1ccc(CN(CCN2CCOCC2)C(=O)c2ccc(C)cc2)cc1OC` it is -0.71%.
On to `O=C(c1ccncc1)N1CC[C@H]2[C@H](CCCN2Cc2ccc(F)cc2)C1`, for which the inhibition was 1.57%.
The figure for `O=C(NC1CCC1)c1ccc(C#Cc2cccc(F)c2)c[n+]1[O-]` is -0.89%; for `Oc1cc(O)c2c(c1)OC(c1ccc(O)c(O)c1)C(O)C2` (stereo unspecified) it is 17.4% (active); for `Cc1ccc(CSc2nnc(SCC(=O)NN=Cc3cc(Br)ccc3F)s2)cc1` it is 3.4%.
The result for `CCCCNC(=O)OC1CC2CC1[C@H]1CCCCN1C2=O` (stereo partly specified) reads 25.4% (active).
The figure for `CCCCCN1CCCCC(NC(=O)C(C)CCC)C1=O` (stereo unspecified) is -0.51%; for `Brc1ccc(C2CC(c3ccccc3)=Nc3ccccc3N2)cc1` (stereo unspecified) it is 5.04%; for `CCOC(=O)[C@]12CCCCC/C=C\1N(Cc1ccc(OC)cc1)C(=O)[C@H]2CC(=O)NCCCN1CCCC1=O` it is -3.19%.
`Cc1nc(CNc2ncnc3ccc(-c4ccc5c(c4)OCO5)cc23)cs1`: the inhibition is -1.03%.
Regarding `O=C(Nc1ccccc1F)c1ccccc1-c1ccccc1`, the inhibition was -1.52%.
The figure for `Cc1cc(=O)oc2c3c(cc(OCC(=O)N[C@H](C(=O)O)c4ccccc4)c12)OC(C)(C)CC3` is 18.2% (active); for `O=C(CSc1nnc(COc2ccccc2)n1Cc1ccco1)c1ccc2ccccc2c1` it is 1.68%; for `CCC(c1ccc(NC(=O)OC(C)(C)C)cc1)c1cc(OC)cc(OC)c1` (stereo unspecified) it is -0.14%.
The result for `CC(C)(C)NC(=O)C(c1cccnc1)N(C(=O)c1cnco1)c1ccc(C(C)(C)C)cc1` (stereo unspecified) reads 0.93%; that for `O=C(OCCOc1ccccc1F)c1cc(S(=O)(=O)N2CCOCC2)ccc1F`, 13.4% (active).
The figure for `CC1C(=O)N(Cc2cn(CC3CCCCC3)nn2)CCS(=O)(=O)N1Cc1ccc(-c2cccc(N(C)C)c2)cc1` (stereo unspecified) is 5.48%; for `COc1ccc(CSc2nnc(-c3cccc(C)c3)n2C)cc1` it is 1.05%.
Turning to `COc1ccc(C#CCNCc2ccc(OC)cc2OC)cc1`, the inhibition was -3.69%.
`Cc1ccc(N=C2NC(=O)/C(=C/C=C/c3ccco3)S2)cc1C`: the inhibition is 16.8% (active).
The result for `CC(=O)c1cc(-c2ccc3ccccc3c2)c(=O)n2c1CCC2` reads 0.07%.
The figure for `O=C(Nc1nc2ccc(Cl)cc2s1)c1cc(-c2ccc(Cl)cc2)nc2ccccc12` is 6.18%; for `Fc1ccc2nc(COCc3nc4ccc(F)cc4[nH]3)[nH]c2c1` it is 0.7%.
As for `O=C(CN1CCC(NC(=O)NCc2ccccc2)CC1)Nc1ccc2c(c1)OCCO2`, the inhibition is 0.58%.
The figure for `O=C(CO/N=C/c1ccccc1O)NNC(=O)c1ccccc1Cl` is 3.91%; for `COC(=O)[C@]12C[C@H](CC(=O)N3CCOCC3)C(=O)N(Cc3ccc(Cl)cc3Cl)C1=C[C@H](C(C)C)O[C@@H]2C1CC1` it is -2.5%; for `C=CC1=C(C(=O)O)N2C(=O)[C@@H](NC(=O)/C(=N\OCC(=O)O)c3csc(N)n3)[C@H]2SC1` it is 19.9% (active).
The result for `COC(=O)[C@H](C(C)C)N1CCc2nnn(Cc3ccc(C)cc3)c2-c2ccccc2S1(=O)=O` reads 0.15%.
The result for `CCOC(=O)c1[nH]c(C)c(C(=O)OCC(=O)N2c3ccccc3CC2C)c1C` (stereo unspecified) reads 0.57%; that for `CCOC(=O)c1c(C)oc2cc(Br)c(OCC(N)=O)cc12`, -0.08%.
Take `Nn1c(SCC(=O)N2c3ccccc3Sc3ccccc32)nnc1-c1n[nH]c2c1CCC2`: the inhibition is -0.96%.
The figure for `COc1cc(NC(=O)COC(=O)c2ccc([N+](=O)[O-])s2)cc(OC)c1OC` is 32.2% (active); for `COC(=O)[C@]12C[C@H](CC(=O)NCc3ccccc3)C(=O)N(CCC3=CCCCC3)C1=C[C@H](C(C)C)O[C@@H]2C1CC1` it is -3.27%; for `C=C1C(C(C)C)N(C)C2=NC(c3ccccc3)CC(=O)N12` (stereo unspecified) it is 1.74%.
For the molecule `COc1ccnc(NC(=S)N2CCN(c3ncc(C(F)(F)F)cc3Cl)CC2)c1`, the inhibition is 4.7%.
The result for `O=C(Nc1cc2c3c(c1)C1CCCC1CN3CC1CCCC21)c1ccc([N+](=O)[O-])cc1` (stereo unspecified) reads 0.76%; that for `COC(=O)[C@]12C[C@H](CC(=O)NCCCN3CCCC3=O)C(=O)N(CCc3ccc(OC)c(OC)c3)C1=C[C@H](COCc1ccccc1)O[C@@H]2C`, -3.08%; that for `CCOC(=O)[C@]12CCCC=C1N(Cc1ccc(OC)cc1)C(=O)[C@@H]2CC(=O)N1CCOCC1`, 4.73%.
The figure for `COc1ccc(-c2cc(-c3nnc(SCC(=O)Nc4cccc5ccccc45)n3N)[nH]n2)cc1` is -3.91%; for `Cn1ccc(=Nc2ccc(NC(=O)c3ccc(N=c4ccn(C)c5ccc([N+](=O)[O-])cc45)cc3)cc2)cc1` it is 19.9% (active).
The result for `O=C(NNC(=S)NC1CCCCC1)c1ccccc1Cl` reads 0.05%.
Turning to `COc1ccc(Cn2cc(COC(=O)N(C)Cc3ccccc3)nn2)cc1`, the inhibition is 2.21%.
The figure for `CCOC(=O)c1ccc(NC(=S)N2CCN(c3ccccn3)CC2)cc1` is 3.04%; for `C[C@@H](NC(=O)c1ccccc1OCC(=O)Nc1ccc(I)cc1)C(=O)N(C)Cc1ccccc1` it is -0.62%.
The figure for `CCc1cc2c(SCC(=O)Nc3ncc(Cl)c(C)c3Cl)ncnc2s1` is 44.2% (active); for `CCc1ccc(CN(C)C(C)C(=O)Nc2ccc(S(=O)(=O)N3CCCC3)cc2)cc1` (stereo unspecified) it is -3.86%.
The figure for `CCOC(=O)c1cnc2sccn2c1=O` is 2.78%; for `O=C(Nc1cccc2c1CCCC2)C1CCN(C(=O)NC2CCCCC2)CC1` it is -1.21%; for `C=CCN1C(=O)[C@H](CC(=O)N2CCN(C(=O)OCC)CC2)[C@@]2(C(=O)OCC)CCCC=C12` it is -0.39%.
With `COC(=O)c1cc(S(=O)(=O)N2CCN(c3ccccc3C)CC2)cn1C`, the inhibition is -0.95%.
Consider `CC(CCN1CCC(C(O)(c2ccccc2)c2ccccc2)CC1)Oc1ccc(Cl)cc1` (stereo unspecified), for which the inhibition was -0.76%.
As for `Cc1ccc(NC(=O)Cc2cccc(F)c2)c(S(=O)(=O)N2CCOCC2)c1`, the inhibition is 1.83%.

The record behind these values is PubChem BioAssay AID743269 (The Scripps Research Institute Molecular Screening Center, 2014).
